13 compounds from the supplement of paper PMC10646978 can be followed below.

± gives the standard deviation.

Common to all, as to settings: modulator concentration 10 µM
Assay [1] concerns RAW-Dual (murine macrophage reporter line). As to the kind of experiment: NF-kB reporter (SEAP) activity fold change vs agonist alone; higher = enhanced NF-kB activity. The procedure, abridged:
(§1)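 RAW-Dual murine macrophage reporter cells were seeded at 50 000 per well in 384-well plates and pre-incubated 1 hour at 37 °C with compound pin-transferred to 10 μM final. After 1 hour, a PRR agonist was added and cells incubated overnight. Supernatant NF-κB (SEAP, QUANTI-Blue, 620 nm absorbance) and IRF (Lucia luciferase, QUANTI-Luc, luminescence) signals were divided by the mean agonist-only control on the same plate to give fold change. Two replicate plates were averaged, with errors by propagation.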

Assay [2] has the same test system. Kind of assay: IRF reporter (Lucia luciferase) activity fold change vs agonist alone; higher = enhanced IRF activity. The procedure, abridged:
as §1

Assay [3] has the same test system. As to the kind of experiment: viability score (confluency relative to resting cells, overnight) (fraction); higher = more viable, active = viable (0.7 or more). The procedure, abridged: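 Compound was added at a final 10 μM to RAW-Dual macrophages in 384-well plates and left overnight. Confluency was imaged with IncuCyte, and two masks were generated in IncuCyte software over all imaged wells. Each viability score is confluency relative to resting cells, and a compound met the cutoff only when both masks were above 70% of resting cells.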

[4] abbreviates: agonist: CpG ODN 1826 0.5 ug/mL.

For `COc1cc2nccc(Oc3ccc(NC(=O)C4(C(=O)Nc5ccc(F)cc5)CC4)cc3)c2cc1OC.O=C(O)C[C@H](O)C(=O)O`, the NF-kB reporter in assay [1] (setting [4]) came to 0.56 ± 0.046; in assay [1] (agonist: LPS 0.1 ug/mL), 0.51 ± 0.026; in assay [1] (agonist: MPLA […]), 0.696 ± 0.019. Besides, the IRF reporter was 0.103 ± 0.0071 in assay [2] (agonist: 3'3'-cGAMP 10 ug/mL), 0.317 ± 0.031 in assay [2] (agonist: LPS 0.1 ug/mL) and 0.337 ± 0.027 in assay [2] (agonist: MPLA […]). Besides, in assay [3], the viability score was 0.842 (active).
For the compound `NC(=O)CC[C@@H](N)C(=O)O`, the NF-kB reporter in assay [1] (setting [4]) turned out to be 1.16 ± 0.31; in assay [1] (agonist: LPS 0.1 ug/mL), 1.05 ± 0.059; in assay [1] (agonist: MPLA […]), 0.953 ± 0.068. Also, the IRF reporter in assay [2] (agonist: 3'3'-cGAMP 10 ug/mL) was 0.946 ± 0.046; in assay [2] (agonist: LPS 0.1 ug/mL), 1.37 ± 0.2; in assay [2] (agonist: MPLA […]), 1.23 ± 0.17. For the same compound, the viability score in assay [3] is 1.01 (active).
Consider `Cc1ccc(S(=O)(=O)CCSc2cccc(C(=O)Nc3ccccc3)c2)cc1`, for which the NF-kB reporter in assay [1] (setting [4]) was found to be 0.992 ± 0.068; in assay [1] (agonist: LPS 0.1 ug/mL) it was 1.03 ± 0.087; in assay [1] (agonist: MPLA […]), 0.909 ± 0.1. Moreover, the results for the IRF reporter in assay [2] (agonist: 3'3'-cGAMP 10 ug/mL), in assay [2] (agonist: LPS 0.1 ug/mL) and in assay [2] (agonist: MPLA […]) were 0.808 ± 0.03, 1.26 ± 0.13 and 1.08 ± 0.098, respectively. Further, the viability score in assay [3] was 1 (active).
`Cc1ccc(CCNc2ccccc2C)cn1`: the NF-kB reporter was 1.05 ± 0.084 in assay [1] (setting [4]), 0.931 ± 0.11 in assay [1] (agonist: LPS 0.1 ug/mL) and 1.2 ± 0.12 in assay [1] (agonist: MPLA […]). Besides, the results for the IRF reporter in assay [2] (agonist: 3'3'-cGAMP 10 ug/mL), in assay [2] (agonist: LPS 0.1 ug/mL) and in assay [2] (agonist: MPLA […]) were 1 ± 0.067, 1.35 ± 0.21 and 1.73 ± 0.39, respectively. In addition, the viability score in assay [3] was 0.993 (active).
`CC(=O)NC(NC(C)=O)c1cccc([N+](=O)[O-])c1`: the NF-kB reporter in assay [1] (setting [4]) worked out at 1.15 ± 0.12; in assay [1] (agonist: LPS 0.1 ug/mL), 1 ± 0.13; in assay [1] (agonist: MPLA […]) it was 0.998 ± 0.039. The results for the IRF reporter in assay [2] (agonist: 3'3'-cGAMP 10 ug/mL), in assay [2] (agonist: LPS 0.1 ug/mL) and in assay [2] (agonist: MPLA […]) were 0.968 ± 0.043, 0.99 ± 0.085 and 1.05 ± 0.12, respectively. Moreover, the viability score in assay [3] is 0.995 (active).
Regarding `CC#CC(=O)N1CCC[C@H]1c1nc(-c2ccc(C(=O)Nc3ccccn3)cc2)c2c(N)nccn12`, the NF-kB reporter in assay [1] (setting [4]) amounted to 0.946 ± 0.24; in assay [1] (agonist: LPS 0.1 ug/mL), 1.03 ± 0.077; in assay [1] (agonist: MPLA […]) it was 0.876 ± 0.068. In addition, the IRF reporter was found to be 0.575 ± 0.019 in assay [2] (agonist: 3'3'-cGAMP 10 ug/mL), 1.02 ± 0.11 in assay [2] (agonist: LPS 0.1 ug/mL) and 1.03 ± 0.15 in assay [2] (agonist: MPLA […]). Moreover, in assay [3], the viability score is 0.736 (active).
Regarding `O=C(Nc1ccc(-c2cn3ccsc3n2)cc1)C1CCCC1`, the NF-kB reporter in assay [1] (setting [4]) turned out to be 1.14 ± 0.09; in assay [1] (agonist: LPS 0.1 ug/mL), 1.1 ± 0.15; in assay [1] (agonist: MPLA […]) it was 1.37 ± 0.13. Further, the IRF reporter in assay [2] (agonist: 3'3'-cGAMP 10 ug/mL) amounted to 0.69 ± 0.027; in assay [2] (agonist: LPS 0.1 ug/mL), 1.23 ± 0.18; in assay [2] (agonist: MPLA […]), 1.38 ± 0.23. In assay [3], the viability score is 0.962 (active).
Turning to `CN1C[C@@H]2c3ccccc3Oc3ccc(Cl)cc3[C@H]2C1.O=C(O)/C=C\C(=O)O`, the NF-kB reporter is 0.164 ± 0.03 in assay [1] (setting [4]), 0.821 ± 0.14 in assay [1] (agonist: LPS 0.1 ug/mL) and 0.908 ± 0.14 in assay [1] (agonist: MPLA […]). The IRF reporter in assay [2] (agonist: 3'3'-cGAMP 10 ug/mL) was determined as 0.475 ± 0.044; in assay [2] (agonist: LPS 0.1 ug/mL) it was 0.914 ± 0.088; in assay [2] (agonist: MPLA […]) it was 1.07 ± 0.13. Also, the viability score in assay [3] was 0.252 (inactive).
As to `CC(=O)N=c1sc(S(N)(=O)=O)nn1C` [Prestw-802], the results for the NF-kB reporter in assay [1] (setting [4]), in assay [1] (agonist: LPS 0.1 ug/mL) and in assay [1] (agonist: MPLA […]) were 1.06 ± 0.11, 0.991 ± 0.098 and 1.02 ± 0.12, respectively. Moreover, the IRF reporter in assay [2] (agonist: 3'3'-cGAMP 10 ug/mL) came to 0.986 ± 0.031; in assay [2] (agonist: LPS 0.1 ug/mL) it was 1.26 ± 0.15; in assay [2] (agonist: MPLA […]), 1.39 ± 0.19. The viability score in assay [3] is 1.03 (active).
Regarding `CNCC[C@H](Oc1cccc2ccccc12)c1cccs1`, the NF-kB reporter is 0.087 ± 0.0072 in assay [1] (setting [4]), 0.8 ± 0.08 in assay [1] (agonist: LPS 0.1 ug/mL) and 1.08 ± 0.058 in assay [1] (agonist: MPLA […]). Besides, the values for the IRF reporter in assay [2] (agonist: 3'3'-cGAMP 10 ug/mL), in assay [2] (agonist: LPS 0.1 ug/mL) and in assay [2] (agonist: MPLA […]) were 0.262 ± 0.019, 1.02 ± 0.2 and 1.01 ± 0.27, respectively. In assay [3], the viability score was 0.333 (inactive).
For `Cc1ccc(S(=O)(=O)c2ccc(O)c(O)c2)cc1`, the NF-kB reporter in assay [1] (setting [4]) amounted to 0.932 ± 0.074; in assay [1] (agonist: LPS 0.1 ug/mL), 1.02 ± 0.095; in assay [1] (agonist: MPLA […]), 1.03 ± 0.086. Besides, the figures for the IRF reporter in assay [2] (agonist: 3'3'-cGAMP 10 ug/mL), in assay [2] (agonist: LPS 0.1 ug/mL) and in assay [2] (agonist: MPLA […]) were 0.599 ± 0.036, 1.31 ± 0.096 and 1.08 ± 0.12, respectively. The viability score in assay [3] was 0.987 (active).
On to `CC12CC3(C)CC(C)(C1)CC(C(=O)NC(C)(C)CO)(C2)C3`, for which the NF-kB reporter in assay [1] (setting [4]) was determined as 0.866 ± 0.067; in assay [1] (agonist: LPS 0.1 ug/mL), 0.867 ± 0.097; in assay [1] (agonist: MPLA […]), 0.879 ± 0.09. Also, the values for the IRF reporter in assay [2] (agonist: 3'3'-cGAMP 10 ug/mL), in assay [2] (agonist: LPS 0.1 ug/mL) and in assay [2] (agonist: MPLA […]) were 0.996 ± 0.067, 1.42 ± 0.096 and 1.52 ± 0.16, respectively. For the same compound, the viability score in assay [3] is 1 (active).
Consider `CCOc1ccc(Nc2nc(Nc3ccc(OCC)cc3)nc(N3CCOCC3)n2)cc1`, for which the NF-kB reporter in assay [1] (setting [4]) stood at 0.35 ± 0.02; in assay [1] (agonist: LPS 0.1 ug/mL) it was 1.76 ± 0.13; in assay [1] (agonist: MPLA […]) it was 2.82 ± 0.16. In addition, the IRF reporter in assay [2] (agonist: 3'3'-cGAMP 10 ug/mL) was determined as 1.14 ± 0.083; in assay [2] (agonist: LPS 0.1 ug/mL), 4.42 ± 3; in assay [2] (agonist: MPLA […]), 4.93 ± 2.5. For the same compound, the viability score in assay [3] is 0.762 (active).
